PubChem BioAssay (NCATS)
Several values for one entry are separate records, joined by “and”; a condition that tells them apart may be missing. Identical values can stand only once. Results filed as inconclusive are left out. Where a structure was tested more than once in an assay, its records may differ in their call. Activity calls are given as the source filed them. Unless noted, calls come from the whole dose curve; as a rule, active = well fitted curve in the direction sought with a large enough effect; inconclusive = small, poorly fitted or top-dose-only effect, or another doubt; inactive = no such curve, though single readings can be large; an effect the other way counts as inactive or inconclusive.

Assays:
[1] = High-throughput drug toxicity screening in the BPDCN cell line Cal-1 (AID 1224825; call rule not given here); conditions: Cal-1 BPDCN cell viability, qHTS; at 45.8 µM (top of the series) unless noted
Summary of the method: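 Cal-1 cells, 500 per well in phenol-red-free RPMI with 10% FBS, exposed to compounds for 48 hours at 37C, 5% CO2. Viability read by CellTiter-Glo luminescence; percent activity normalized to DMSO (100%) and 9.2 uM bortezomib final (0%).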

[2] = qHTS assay for measurement of the activity of small molecule inhibitors on Zika virus induced Caspase-3 activity in human iPSC derived neural progenitor cells (hNPCs) (AID 1224857); note: nearly all actives have a fitted effect of over 65% in size; note: potency is the fitted concentration of half-maximal effect
Summary of the method: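 hNPCs seeded 350 cells/well, cultured 16–20 h; compounds added 1 h before ZIKV (2 FFU/cell), 37 C 6 h. Caspase-Glo 3/7 luminescence after 30 min RT; % inhibition from induction scaled to uninfected (0%) and infected (100%) wells.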

[3] = qHTS assay for measurement of the activity of small molecule inhibitors on Zika virus induced Caspase-3 activity in human astrocytoma cells (AID 1224859);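 note: plate controls were ZIKV-infected untreated cells for no effect and uninfected cells for full effect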
Summary of the method: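 Luminescence read-out (Caspase-Glo 3/7, 30 min RT) of caspase activity in SNB-19 cells infected 6 h with ZIKV, 2 FFU/cell, after 1 h compound pretreatment; % inhibition from induction normalised to uninfected (0%) and infected (100%) wells.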

[4] = qHTS profiling of the MIPE4 collection as inhibitors of Plasmodium falciparum (3D7) proliferation (AID 743344; call rule not given here;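 note: scaled between DMSO vehicle wells and 0.29 µM artemisinin as full inhibition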); conditions: P. falciparum 3D7 in erythrocytes, SYBR Green DNA fluorescence, 72 h; at 28.5 µM (top of the series) unless noted
Summary of the method: (§1)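 Erythrocytes infected with P. falciparum (0.3% parasitemia, 2.5% hematocrit) incubated with compounds 72 h at 37 C, 5% CO2. Lysis with saponin/Triton buffer containing SYBR Green I, overnight at room temperature in the dark; DNA fluorescence (485/535 nm) normalised to 0.29 uM artemisinin and DMSO.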

[5] = qHTS profiling of the MIPE4 collection as inhibitors of Plasmodium falciparum (DD2) proliferation (AID 743345; call rule not given here); conditions: P. falciparum Dd2 in erythrocytes, SYBR Green DNA, 72 h; at 28.5 µM (top of the series) unless noted
Summary of the method: as §1

[6] = qHTS profiling of the MIPE4 collection as inhibitors of Plasmodium falciparum (DD2) proliferation (Rep 2) (AID 743346; call rule not given here); conditions: P. falciparum Dd2 in erythrocytes, SYBR Green DNA, 72 h; at 28.5 µM (top of the series) unless noted
Summary of the method: as §1

[7] = qHTS profiling of the MIPE4 collection as inhibitors of Plasmodium falciparum (HB3) proliferation (AID 743347; call rule not given here;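 note: plate controls were DMSO vehicle wells for no effect and artemisinin wells for full effect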); conditions: P. falciparum HB3 in erythrocytes, SYBR Green DNA, 72 h; at 28.5 µM (top of the series) unless noted
Summary of the method: as §1

[8] = High-throughput drug toxicity screening in the BPDCN cell line Gen2.2 (AID 1224824; call rule not given here;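 note: cells exposed to compounds for 48 h before reading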); conditions: Gen2.2 BPDCN cells; at 45.8 µM (top of the series) unless noted
Summary of the method: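 Seed 500 exponentially growing Gen2.2 cells/well; add compounds by pin tool; incubate 48 h, 37 °C, 5% CO2; add CellTiter-Glo, 15 min RT; read luminescence. % activity vs DMSO (100%) and bortezomib (0%).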

[9] = qHTS profiling for inhibitors of Plasmodium falciparum (DD2) proliferation (AID 743323; call rule not given here); conditions: at 28.7 µM (top of the series), lower = more inhibition
Summary of the method: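 Parasite DNA quantified by SYBR Green fluorescence (ex 485, em 535 nm) after saponin/Triton lysis and overnight dark incubation. Cultures: 0.3% parasitemia, 2.5% hematocrit, 72 h, 37 C; data scaled between DMSO and 0.29 uM artemisinin.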

[10] = qHTS profiling for inhibitors of Plasmodium falciparum (HB3) proliferation (AID 743324); conditions: Plasmodium falciparum HB3 blood-stage proliferation; at 28.7 µM (top of the series);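 note: 100% = DMSO vehicle wells and 0% = artemisinin-treated control wells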
Summary of the method: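 P. falciparum HB3 grown in erythrocytes (0.3% parasitemia, 2.5% hematocrit final) with compound for 72 h at 37 C, 5% CO2. Parasite DNA detected by SYBR Green after saponin/triton lysis overnight; normalized to 0.29 uM artemisinin and DMSO.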

| SMILES | viability (% of control) [1] | Potency [2] | Potency [3] | parasite growth, % of DMSO control [4] | parasite growth remaining, % of DMSO control (lower = more inhibition) [5] | parasite growth, % of control (lower = inhibition) [6] | growth, % of control [7] | cell viability, % of control (lower = more cytotoxic) [8] | activity, percent of control [9] | remaining proliferation (% of control), lower = more inhibition [10] |
| --- | --- | --- | --- | --- | --- | --- | --- | --- | --- | --- |
| CCOC(=O)c1ncn2c1CN(C)C(=O)c1cc(F)ccc1-2 | 17.4% | inactive | inactive |  |  |  |  |  |  |  |
| COc1ccccc1OCC(O)CN1CCN(CC(=O)Nc2c(C)cccc2C)CC1 (centres undefined) | 18.6% | inactive | inactive | 126% | 97.5% | 193% | 101% | 126% |  |  |
| CCC1(c2ccccc2)C(=O)NCNC1=O | 8.03% | inactive | inactive | 109% | 102% | 107% | 91% | 15.1% |  |  |
| CC(C)C(=O)Nc1ccc([N+](=O)[O-])c(C(F)(F)F)c1 | 5.71% | inactive | inactive |  |  |  |  |  |  |  |
| O=C(c1ccc(OCCN2CCCCC2)cc1)c1c(-c2ccc(O)cc2)sc2cc(O)ccc12 | 40.4% | inactive | inactive | 7.18% | 32.9% | 20.8% | 9.13% | 67.1% |  |  |
| CC(C)NCC(O)c1ccc(O)c(O)c1 (centres undefined) | 16% | inactive | inactive | 10.6% | 91.4% | 9.11% | 9.05% | 46.4% |  |  |
| Clc1ccccc1C(c1ccccc1)(c1ccccc1)n1ccnc1 | 74% | inactive | inactive | 4.91% | 6.19% | 11% | 5.57% | 52.9% |  |  |
| CN1C(C(=O)Nc2ccccn2)=C(O)c2ccccc2S1(=O)=O | 8.08% | inactive | inactive | 77.2% | 88.2% | 136% | 90.6% | 61.5% |  |  |
| CC(C)(Oc1ccc(C2CC2(Cl)Cl)cc1)C(=O)O (centres undefined) | 9.42% [at 92.2 µM] | inactive | inactive | 107% [at 57.5 µM] | 105% [at 57.5 µM] | 92.2% [at 57.5 µM] | 81.2% [at 57.5 µM] | 77.7% [at 92.2 µM] |  |  |
| CN1CCN(C2=Nc3cc(Cl)ccc3Nc3ccccc32)CC1 | 83.1% | inactive | inactive |  |  |  |  |  |  |  |
| Clc1ccc2nsnc2c1NC1=NCCN1 | 57% | inactive and 20.9 µM (active) | inactive | 73.6% | 98.6% | 45.7% | 67.7% | 64.1% |  |  |
| C[C@](N)(Cc1ccc(O)c(O)c1)C(=O)O | 66% | inactive | inactive | 73.9% | 80% | 77.2% | 86% | 46.6% |  |  |
| NC12CC3CC(CC(C3)C1)C2 | 9.3% | inactive | inactive | 11.2% | 72% | 25.9% | 4.58% | 60.9% |  |  |
| CN1CCN2c3ccccc3Cc3ccccc3C2C1 (centres undefined) | 91.5% | inactive | inactive | 56.9% | 60.5% | 44.9% | 99.7% | 83.4% |  |  |
| CC(C)(C)C(=O)Oc1ccc(S(=O)(=O)Nc2ccccc2C(=O)NCC(=O)O)cc1 | 96% | inactive | inactive | 101% | 92.3% | 91.4% | 67.9% | 103% |  |  |
| Cn1c(=O)c2c(ncn2C)n(C)c1=O | 116% | inactive | inactive | 91.2% | 96.6% | 81.8% | 103% | 150% |  |  |
| NCCCCCC(=O)O | 130% | inactive | inactive | 417% | 91.3% | 118% | 708% | 140% |  |  |
| Cc1cc(C(C)(C)C)cc(C)c1CC1=NCCN1 | 12.2% | inactive | inactive |  |  | 17.1% |  | 20.6% |  |  |
| NC(CO)C(=O)NNCc1ccc(O)c(O)c1O (centres undefined) | 79.5% | inactive and 7.43 µM (active) | inactive | 84.1% | 125% | 89.1% | 99.5% | 86.9% |  |  |
| CC(=O)OCC(CCn1cnc2cnc(N)nc21)COC(C)=O | 106% | inactive | inactive | 99.1% | 136% | 91.8% | 98.2% | 153% |  |  |
| NC(=O)NO | 2.6% | inactive | inactive | 93.9% | 97.5% | 95.5% | 96.8% | 4.63% |  |  |
| COC(=O)Nc1nc2ccc(C(=O)c3cccs3)cc2[nH]1 | 10.7% | inactive | inactive | 54.5% | 93.5% | 91.6% | 80% |  |  |  |
| CCCNCC(O)COc1ccccc1C(=O)CCc1ccccc1 (centres undefined) | 1.7% | inactive | inactive | 5.54% | 6.97% | 15.6% | 6.85% |  |  |  |
| Clc1ccc(C(c2ccccc2Cl)C(Cl)Cl)cc1 (centres undefined) | 18.1% | inactive | inactive | 24.3% | 51.1% | 54.8% | 50.8% |  |  |  |
| CCCCc1oc2ccccc2c1C(=O)c1cc(I)c(OCCN(CC)CC)c(I)c1 | 8.13% | inactive | inactive | 6.22% | 6.54% | 19.3% | 8.19% |  |  |  |
| CS(=O)(=O)Nc1ccc([N+](=O)[O-])cc1Oc1ccccc1 | 17% | inactive | inactive | 87.3% | 94.3% | 84.4% | 92.7% |  |  |  |
| CC1(CN2CCC(n3c(=O)[nH]c4ccccc43)CC2)OCc2ccccc2-n2cccc21 (centres undefined) | 102% | inactive | inactive | 10.9% | 9.37% | 11% | 7.33% |  | 17.6% | 0.0183% |
